The results in this text go back to PubChem BioAssay (Tox21).

Values without a mark were called inactive. Records with an inconclusive call do not appear. Active and inactive are the calls of the source. Unless noted, calls come from the whole dose curve.

The nature of experiment [1]: Nuclear factor erythroid 2-related factor 2/antioxidant responsive element (Nrf2/ARE) small molecule agonists: qHTS cell viability counter screen in human keratinocytes (AID 1919968; active = well fitted curve in the direction sought with a large enough effect in the repeat runs; an effect the other way counts as inactive or inconclusive; note: nearly all actives have a fitted effect of over 55% in size). The gist of the method:
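After a 5 h attachment period, ARE-reporter keratinocytes were dosed with compounds in DMSO and then cultured 23 h at 37 C. Cell viability came from CellTiter-Fluor signal read after a further 1 h.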
(In general: Quantitative high-throughput screening tests each substance at several concentrations.)

For experiment [2], the target named is Gonadotropin-releasing hormone receptor (Homo sapiens) (UniProt P30968). Briefly: Human gonadotropin-releasing hormone receptor (GnRHR) small molecule agonists, calcium flux assay in GnRHR-HEK293 cells (AID 1920063). Note: nearly all actives have a fitted effect of over 35% in size. The gist of the method: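 We seeded human GnRHR-expressing HEK293 cells for 18 hours, loaded them with calcium dye for an hour at 37 C, added test compounds, and recorded fluorescence intensity kinetically for three minutes.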

Experiment [3] has as its target KiSS-1 receptor (Homo sapiens) (UniProt Q969F8). The experiment in a line: Human kisspeptin (KISS1R) small molecule agonists, calcium flux assay in KISS1R-HEK293 cells (AID 1920064; active = well fitted curve in the direction sought with a large enough effect in the repeat runs; an effect the other way counts as inactive or inconclusive). In outline: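 Kinetic calcium assay, 1 s sampling over 3 min at Ex/Em 480/540, in HEK293 cells engineered with human KISS1R; compounds delivered in DMSO after 1 h dye loading.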
(Calcium flux is commonly read through the fluorescence of an indicator in the cells.)

Experiment [4] is described as follows: G protein-coupled receptor (GPCR) small molecule agonists, calcium flux assay: HEK293 wild type cell line counter screen (AID 1920065). The gist of the method:
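Calcium-sensitive dye, loaded 1 h at 37 C into cells cultured 18 h, reports compound-evoked calcium release as fluorescence (Ex/Em 480/540), measured over 3 min. Agonist mode; 15-point titrations, triplicate.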

Experiment [5] can be described thus: p53 small molecule agonists, cell-based qHTS assay with human liver microsomes: qHTS cell viability counter screen (AID 1963579). Note: nearly all actives have a fitted effect of over 45% in size. Note: potency is the fitted concentration of half-maximal effect. The gist of the method:
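In this multiplexed counter screen, the reporter plates were subsequently treated with CellTiter-Glo so that cell viability, reflected by luminescence, could be recorded for p53RE-bla cells dosed 16 h with compounds under microsomal activation (HLM and NADPH).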

Experiment [6] in a line: p53 small molecule agonists, cell-based qHTS assay with rat liver microsomes: qHTS cell viability counter screen (AID 1963580). Note: nearly all actives have a fitted effect of over 45% in size. The gist of the method: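 p53RE-bla HCT-116 cells (4,000/well) rested 5 h at 37 C, then given Tox21 compounds in DMSO with rat liver microsomes (0.5 mg/mL final) plus NADPH (0.5 mg/mL final) for 16 h at 37 C. Viability read by CellTiter-Glo luminescence after 30 min at room temperature.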

Experiment [7] in a line: p53 small molecule agonists, cell-based qHTS assay: qHTS cell viability counter screen (AID 1963581). Note: nearly all actives have a fitted effect of over 45% in size. The gist of the method:
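Following 5 h attachment, HCT-116 p53RE-bla cells took up compound for 16 h at 37 C; the reporter was read with B/G FRET substrate (2 h RT), and viability then via CellTiter-Glo ATP luminescence.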

Experiment [8] concerns the target 5-hydroxytryptamine receptor 2A (Homo sapiens) (UniProt P28223). The experiment in a line: 5-hydroxytryptamine receptor 2A (HTR2A) small molecule agonists, cell-based qHTS assay (AID 1963587). Note: nearly all actives have a fitted effect of over 30% in size. In outline:
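HTR2A-CHO cells, plated 18 h at 37 C/5% CO2, dye-loaded 1 h at 37 C; compounds in DMSO added by pin tool (agonist mode). Intracellular calcium flux read as kinetic fluorescence on FDSS over 2 min at 1 s intervals.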

In experiment [9] the target is Muscarinic acetylcholine receptor M1 (Homo sapiens) (UniProt P11229). Briefly: Cholinergic receptor muscarinic 1 (CHRM1) small molecule antagonists, cell-based qHTS assay (AID 1963588). Note: nearly all actives have a fitted effect of over 40% in size. In outline: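 CHRM1-CHO calcium-flux assay, antagonist mode. Cells were seeded 18 h, dye-loaded 1 h at 37 C and given compound for 5 min at RT, then acetylcholine was added at 50nM. FDSS fluorescence was read 3 min; 15 concentrations, three runs.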

The target is the same in experiment [10]. The experiment in a line: Cholinergic receptor muscarinic 1 (CHRM1) small molecule agonists, cell-based qHTS assay (AID 1963589). Note: nearly all actives have a fitted effect of over 35% in size. In outline:
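Measures agonist-induced intracellular calcium rise. Stable human CHRM1 CHO line, 1 h dye load at 37 C, compounds from DMSO, kinetic fluorescence read.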

Experiment [11] in a line: cAMP Responsive Elements (CRE) small molecule agonists, cell-based qHTS assay (AID 1963590). In outline: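 A CRE-responsive beta-lactamase reporter in HEK 293T cells was used. Treatment ran 3 h at 37 C; detection used LiveBLAzer B/G FRET substrate for 2 h at room temperature.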
In experiment [12] the target is Beta-2 adrenergic receptor (Homo sapiens) (UniProt P07550). Briefly: Adrenergic beta2 receptor (ADRB2) small molecule antagonists, cell-based qHTS assay (AID 1963592). Note: series mostly up to about 92 µM; nearly all actives have a fitted effect of over 50% in size. In outline: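 Cells (CHO, stable ADRB2 overexpression) incubated 18-20hr at 37C; compounds added from DMSO; agonist mix (1nM isoproterenol, 100uM IBMX, 25uM Ro-20-1724) added; 0.5hr RT; d2-cAMP and anti-cAMP-cryptate added; 1hr RT; 665/615 nm read.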

Experiment [13] deals with D(2) dopamine receptor (Homo sapiens) (UniProt P14416). Briefly: Dopamine D2 receptor (DRD2) small molecule antagonists, cell-based qHTS assay (AID 1963595; active = well fitted inhibition curve with a large enough effect in the signal ratio in the repeat runs, with a control signal flat; the % refers to the signal ratio). In outline: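 HEK293 cells stably expressing DRD2, preincubated with 0.1 mM Ro20-1724 and compounds 10 min, were stimulated with 200 nM NKH477 plus 12 nM quinpirole for 30 min at room temperature; cAMP measured by HTRF (665/620 nm).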

Experiment [14] addresses 5-hydroxytryptamine receptor 2A (Homo sapiens) (UniProt P28223). The experiment in a line: 5-hydroxytryptamine receptor 2A (HTR2A) small molecule antagonists, cell-based qHTS assay (AID 1963586). Note: nearly all actives have a fitted effect of over 45% in size. The gist of the method: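 Antagonist-mode intracellular calcium assay: DOI (4 nM) added after 5 min compound pre-incubation at room temperature to dye-loaded HTR2A-CHO cells. Fluorescence followed for 3 min, sampled every second.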

For experiment [15], the target named is D(2) dopamine receptor (Homo sapiens) (UniProt P14416). The experiment in a line: Dopamine D2 receptor (DRD2) small molecule agonists, cell-based qHTS assay (AID 1963594). Note: nearly all actives have a fitted effect of over 35% in size. The gist of the method: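 HEK293 cells stably expressing DRD2 were cultured 24 h at 37 C, then given Ro20-1724 (0.1 mM final) and compounds for 10 min at room temperature. NKH477 (200nM) was then added for 30 min. cAMP was read by HTRF.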

Experiment [16] addresses Beta-2 adrenergic receptor (Homo sapiens) (UniProt P07550). The experiment in a line: Adrenergic beta2 receptor (ADRB2) small molecule agonists, cell-based qHTS assay (AID 1963593).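 Note: CHO cells stably overexpressing human ADRB2.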 In outline: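 CHO cells stably over-expressing ADRB2 were plated overnight at 37C, then dosed with compounds plus a stimulation mix containing 100uM IBMX and 25uM Ro-20-1724 for 0.5hr at room temperature. cAMP was measured by HTRF competition, 1hr.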

Experiment [17] in a line: cAMP Responsive Elements (CRE) small molecule antagonists, cell-based qHTS assay (AID 1963591; active = well fitted inhibition curve with a large enough effect in the signal ratio in the repeat runs, not every such curve was filed as active; the % refers to the signal ratio). In outline:
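HEK293T cells carrying a CRE-driven beta-lactamase reporter receive compound and NKH477 (0.25 uM final) for 3 h. Fluorescence from LiveBLAzer B/G FRET substrate is read after 2 h at room temperature.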

The nature of experiment [18]: p53 small molecule agonists, cell-based qHTS assay (AID 1963582; active = well fitted activation curve with a large enough effect in the signal ratio in the repeat runs, not every such curve was filed as active; the % refers to the signal ratio). In outline:
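In this cell-based concentration-response screen, a p53 response element drives beta-lactamase; cells received DMSO-borne compounds after 5 h culture and were incubated a further 16 h before FRET substrate development.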

D(2) dopamine receptor (Homo sapiens), sequence (P14416 whole entry, looked up): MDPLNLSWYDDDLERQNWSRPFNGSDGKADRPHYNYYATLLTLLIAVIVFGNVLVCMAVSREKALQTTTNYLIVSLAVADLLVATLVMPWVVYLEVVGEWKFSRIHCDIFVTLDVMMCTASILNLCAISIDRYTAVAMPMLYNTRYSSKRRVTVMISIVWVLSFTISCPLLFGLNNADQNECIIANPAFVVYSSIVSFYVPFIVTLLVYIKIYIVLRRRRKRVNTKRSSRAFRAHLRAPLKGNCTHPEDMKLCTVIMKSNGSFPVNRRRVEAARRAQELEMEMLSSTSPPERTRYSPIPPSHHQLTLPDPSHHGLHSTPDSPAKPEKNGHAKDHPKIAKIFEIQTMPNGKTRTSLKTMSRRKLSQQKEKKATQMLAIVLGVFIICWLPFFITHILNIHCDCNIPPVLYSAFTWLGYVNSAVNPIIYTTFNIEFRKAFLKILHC
Muscarinic acetylcholine receptor M1 (Homo sapiens), sequence (P11229 whole entry, looked up): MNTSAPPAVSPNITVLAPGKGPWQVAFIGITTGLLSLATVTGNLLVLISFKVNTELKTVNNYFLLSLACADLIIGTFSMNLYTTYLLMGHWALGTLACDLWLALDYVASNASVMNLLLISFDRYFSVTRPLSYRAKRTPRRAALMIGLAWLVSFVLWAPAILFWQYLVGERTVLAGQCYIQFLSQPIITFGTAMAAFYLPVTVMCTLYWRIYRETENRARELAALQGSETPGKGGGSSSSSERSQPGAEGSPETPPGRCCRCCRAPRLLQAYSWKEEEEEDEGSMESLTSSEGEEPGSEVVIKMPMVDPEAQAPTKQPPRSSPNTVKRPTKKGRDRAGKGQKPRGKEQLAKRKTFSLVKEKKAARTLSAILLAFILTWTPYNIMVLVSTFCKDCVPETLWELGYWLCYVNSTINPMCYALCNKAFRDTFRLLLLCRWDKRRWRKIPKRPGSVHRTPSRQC
Gonadotropin-releasing hormone receptor (Homo sapiens), sequence (P30968 whole entry, looked up): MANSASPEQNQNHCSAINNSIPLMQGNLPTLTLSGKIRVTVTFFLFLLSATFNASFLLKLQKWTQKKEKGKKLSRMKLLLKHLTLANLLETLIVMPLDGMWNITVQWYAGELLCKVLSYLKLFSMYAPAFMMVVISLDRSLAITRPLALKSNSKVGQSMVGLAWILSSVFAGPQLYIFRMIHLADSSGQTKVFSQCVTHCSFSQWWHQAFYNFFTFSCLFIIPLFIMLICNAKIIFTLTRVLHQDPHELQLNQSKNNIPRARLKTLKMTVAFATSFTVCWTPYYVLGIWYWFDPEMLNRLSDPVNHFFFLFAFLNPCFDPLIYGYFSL
5-hydroxytryptamine receptor 2A (Homo sapiens), sequence (P28223 whole entry, looked up): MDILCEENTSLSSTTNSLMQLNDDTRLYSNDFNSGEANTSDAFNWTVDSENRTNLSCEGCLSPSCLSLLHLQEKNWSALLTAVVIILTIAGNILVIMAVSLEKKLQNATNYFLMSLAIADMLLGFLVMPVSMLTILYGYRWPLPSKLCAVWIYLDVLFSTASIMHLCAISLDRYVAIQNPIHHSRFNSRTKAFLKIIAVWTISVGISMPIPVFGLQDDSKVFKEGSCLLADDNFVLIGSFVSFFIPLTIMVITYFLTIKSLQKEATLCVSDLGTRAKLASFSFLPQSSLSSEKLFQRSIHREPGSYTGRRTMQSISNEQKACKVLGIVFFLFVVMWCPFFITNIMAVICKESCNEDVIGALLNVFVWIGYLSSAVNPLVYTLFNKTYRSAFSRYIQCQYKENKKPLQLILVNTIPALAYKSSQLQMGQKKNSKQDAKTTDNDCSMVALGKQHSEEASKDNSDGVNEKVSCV
KiSS-1 receptor (Homo sapiens), sequence (Q969F8 whole entry, looked up): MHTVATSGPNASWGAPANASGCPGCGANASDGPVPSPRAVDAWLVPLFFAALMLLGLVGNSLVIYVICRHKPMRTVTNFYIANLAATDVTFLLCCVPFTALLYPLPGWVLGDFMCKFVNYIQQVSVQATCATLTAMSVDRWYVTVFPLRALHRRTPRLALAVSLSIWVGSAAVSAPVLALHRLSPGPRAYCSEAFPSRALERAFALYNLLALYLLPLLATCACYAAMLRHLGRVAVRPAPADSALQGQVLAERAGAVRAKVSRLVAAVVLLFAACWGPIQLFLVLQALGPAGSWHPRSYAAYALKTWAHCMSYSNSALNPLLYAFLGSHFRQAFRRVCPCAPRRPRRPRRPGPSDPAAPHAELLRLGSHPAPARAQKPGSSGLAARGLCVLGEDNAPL
Beta-2 adrenergic receptor (Homo sapiens), sequence (P07550 whole entry, looked up): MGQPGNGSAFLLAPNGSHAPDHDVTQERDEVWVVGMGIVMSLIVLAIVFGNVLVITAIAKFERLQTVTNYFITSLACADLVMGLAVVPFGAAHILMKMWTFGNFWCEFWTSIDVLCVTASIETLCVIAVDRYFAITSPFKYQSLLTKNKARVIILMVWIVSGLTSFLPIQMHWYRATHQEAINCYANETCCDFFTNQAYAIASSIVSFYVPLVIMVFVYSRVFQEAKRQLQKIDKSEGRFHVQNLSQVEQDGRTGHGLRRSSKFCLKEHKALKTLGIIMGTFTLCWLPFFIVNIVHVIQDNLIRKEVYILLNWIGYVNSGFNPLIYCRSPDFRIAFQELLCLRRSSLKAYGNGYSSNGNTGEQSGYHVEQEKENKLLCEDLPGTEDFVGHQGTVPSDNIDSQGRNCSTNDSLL

`CC(C)=CCCC(C)CC(=O)O` (stereo unspecified): the Potency entry in experiment [1], in experiment [2], in experiment [3], in [4], in experiment [5] and in experiment [6] was “inactive” throughout. The Potency entry in [7], in [8], in experiment [9], in experiment [10], in experiment [11] and in experiment [12] was “inactive” throughout. Also, the Potency entry in experiment [13] is “inactive”.

In the case of `O=C(Cl)c1ccc([N+](=O)[O-])cc1`, the Potency result in experiment [1], in experiment [2], in [3], in [4], in [5] and in experiment [6] was “inactive” in each case. Besides, the Potency result in experiment [7], in experiment [14], in experiment [8], in experiment [9], in [10] and in experiment [11] was “inactive” in each case. Moreover, the Potency result in [12], in experiment [15] and in [13] was “inactive” throughout.

On to `C/C=C/C=N/NC(=O)c1ccncc1`, for which the Potency result in experiment [1], in [2], in experiment [3], in experiment [4], in [5] and in experiment [6] was “inactive” each time. In addition, the Potency result in experiment [7], in [14], in experiment [8], in experiment [9], in [10] and in experiment [12] was “inactive” each time. Further, the Potency entry in experiment [16] and in experiment [13] was “inactive” in each case.

As for `CCCCCCCC#N`, the Potency entry in [1], in experiment [2], in experiment [3], in [4], in experiment [7] and in experiment [8] was “inactive” throughout. The Potency entry in [9], in experiment [10], in [11], in experiment [17], in experiment [12] and in experiment [16] was “inactive” in each case. Moreover, the Potency result in [15] and in experiment [13] was “inactive” throughout. In addition, the Potency in [5] is 32.4 µM (active).

With `CCOC(=O)c1ccc(N(C)C)cc1`, the Potency result in experiment [1], in experiment [2], in [3], in experiment [4], in experiment [5] and in [6] was “inactive” throughout. Moreover, the Potency result in [7], in [8], in experiment [10], in [11], in experiment [17] and in experiment [12] was “inactive” in each case. Moreover, the Potency result in [13] is “inactive”.

For `O=CNc1ccccc1`, the Potency entry in experiment [1], in [2], in [3], in experiment [4], in [5] and in experiment [7] was “inactive” each time. For the same compound, the Potency result in experiment [14], in experiment [8], in experiment [10], in [11], in experiment [17] and in experiment [12] was “inactive” each time. The Potency entry in experiment [15] and in [13] was “inactive” throughout.

On to `Cn1c(NCCN(CCO)CCCc2ccc([N+](=O)[O-])cc2)cc(=O)n(C)c1=O`, for which the Potency result in experiment [1], in [2], in experiment [3], in experiment [4], in [5] and in experiment [6] was “inactive” each time. The Potency entry in [7], in experiment [9], in experiment [10], in experiment [11], in experiment [17] and in experiment [12] was “inactive” each time. Further, the Potency entry in [15] and in experiment [13] was “inactive” in each case.

Turning to `Nc1nc(Cl)cc(Cl)n1`, the Potency entry in experiment [1], in experiment [2], in experiment [3], in [4], in experiment [5] and in experiment [6] was “inactive” each time. Moreover, the Potency result in experiment [7], in experiment [14], in experiment [8], in experiment [9], in experiment [10] and in experiment [12] was “inactive” throughout. Moreover, the Potency result in experiment [15] and in [13] was “inactive” throughout.

On to `Cc1c[nH]c(=S)[nH]c1=O`, for which the Potency entry in [1], in experiment [2], in [3], in experiment [4], in [5] and in experiment [6] was “inactive” each time. For the same compound, the Potency entry in experiment [7], in experiment [14], in [8], in experiment [9], in experiment [11] and in experiment [17] was “inactive” in each case. Further, the Potency entry in experiment [12], in [16], in experiment [15] and in experiment [13] was “inactive” in each case.

`CCCCCCCCCCCC(=O)OCC(O)CO` (stereo unspecified): the Potency entry in experiment [1], in [2], in experiment [3], in experiment [4], in [5] and in [6] was “inactive” each time. The Potency result in [7], in experiment [14], in [9], in [10], in experiment [17] and in experiment [12] was “inactive” in each case. In addition, the Potency result in experiment [16], in experiment [15] and in experiment [13] was “inactive” throughout.

Regarding `Cc1onc(-c2c(Cl)cccc2Cl)c1C(=O)Cl`, the Potency entry in experiment [1], in experiment [2], in experiment [3], in [4], in [5] and in [6] was “inactive” in each case. Also, the Potency entry in experiment [18], in experiment [8], in experiment [9], in [10], in experiment [17] and in [12] was “inactive” in each case. In addition, the Potency result in experiment [16], in [15] and in experiment [13] was “inactive” throughout.

Take `C[C@]12CCC(=O)C=C1CC[C@H]1[C@@H]3CC[C@](O)(C(=O)CO)[C@@]3(C)C[C@H](O)[C@@]12F`: the Potency result in [1], in experiment [2], in [3], in [4], in experiment [5] and in [6] was “inactive” each time. The Potency entry in [14], in experiment [8], in [9], in [11], in experiment [17] and in [12] was “inactive” in each case. For the same compound, the Potency entry in experiment [13] is “inactive”.

Turning to `CO/N=C(/C(=O)N[C@@H]1C(=O)N2C(C(=O)[O-])=C(C[n+]3ccn4ncccc43)CS[C@H]12)c1nsc(N)n1`, the Potency entry in [1], in experiment [2], in [3], in [4], in [5] and in experiment [6] was “inactive” throughout. Moreover, the Potency result in [7], in [8], in experiment [10], in experiment [11], in [17] and in experiment [12] was “inactive” throughout. In addition, the Potency entry in [15] and in [13] was “inactive” in each case.

On to `CC(C)C1CCC(C(=O)N[C@H](Cc2ccccc2)C(=O)O)CC1` (stereo partly specified), for which the Potency entry in experiment [1], in [2], in experiment [3], in experiment [4], in [5] and in experiment [6] was “inactive” each time. For the same compound, the Potency entry in [7], in experiment [11], in experiment [17], in [16] and in experiment [13] was “inactive” in each case.
